# Screen size: about 330,000 compounds; about 560 (0.17%) were called active. Where a call stands in place of a potency, no number is given. Inconclusive results (about 1%) are left out. Calls come from the whole dose curve; as a rule, active = well fitted inhibition curve with a large enough effect; inconclusive = small, poorly fitted or top-dose-only effect, or effect the other way; inactive = flat fitted curve, though single readings scatter. The sample as a whole holds a higher share of actives than the screen did.
# Biological target: ATP-dependent 6-phosphofructokinase (Trypanosoma brucei brucei) (UniProt O15648)
# Sequence (O15648 whole entry, looked up): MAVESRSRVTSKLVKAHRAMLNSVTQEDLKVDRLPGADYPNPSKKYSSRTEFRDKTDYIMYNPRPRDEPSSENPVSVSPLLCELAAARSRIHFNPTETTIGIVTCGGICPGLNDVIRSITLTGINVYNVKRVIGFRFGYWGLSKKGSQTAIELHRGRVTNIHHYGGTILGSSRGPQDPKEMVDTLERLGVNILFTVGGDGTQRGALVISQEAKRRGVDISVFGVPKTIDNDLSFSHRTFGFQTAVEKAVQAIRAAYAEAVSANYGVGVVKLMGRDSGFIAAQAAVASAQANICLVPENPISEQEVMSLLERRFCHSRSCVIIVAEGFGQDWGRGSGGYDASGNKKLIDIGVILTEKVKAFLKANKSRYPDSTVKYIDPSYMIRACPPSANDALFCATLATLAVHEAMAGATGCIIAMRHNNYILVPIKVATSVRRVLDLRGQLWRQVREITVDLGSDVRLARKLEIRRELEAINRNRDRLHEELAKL
# Assay: qHTS Assay to Find Inhibitors of T. brucei phosphofructokinase; note: nearly all actives have a fitted effect of over 60% in size
# Details: T. brucei PFK, ADP-Glo luminescence; series mostly up to 57.5 µM
# Description: NIH Molecular Libraries Probe Production Network [MLPCN] NIH Chemical Genomics Center [NCGC] Grant: 1 R03 MH092153-01 PI Name: Malcolm Walkinshaw, University of Edinburgh NCGC Assay Overview: Various species of the protozoan family Trypanosomatidae are responsible for a range of serious human diseases in tropical and subtropical areas of the world. […] Many of the disorders caused by trypanosomatids are fatal if left untreated, but most currently used drugs are inefficient and toxic. […] Oxidative metabolism involving the mitochondrial tricarboxylic acid cycle and oxidative phosphorylation are repressed in these parasites, and recent RNA interference (RNAi) experiments have shown that even partial depletion of certain individual glycolytic enzymes can lead to the death of cultured parasites. One such glycolytic enzyme, phosphofructokinase (PFK), catalyzes the formation of fructose-1,6-bisphosphate (F1,6BP) and ADP from fructose-6-phosphate (F6P) and ATP, and in many metabolic circumstances makes an important contribution to the control of flux through the glycolytic pathway. As a specific glycolytic target, PFK is particularly attractive as it catalyzes the first irreversible step in glycolysis, and structural and kinetic studies have shown very substantial and essential differences from corresponding host enzymes, allowing for the discovery of parasite-selective inhibitors. The goal of this screen is to find small-molecule inhibitors of T. brucei PFK using a biochemical assay that measures PFK activity as a function of ADP production. A luminescence-based assay for T. brucei PFK activity has been developed which uses luciferase to detect production of ADP. Traditional luciferase-based nucleotide detection reagents rely on ATP production as a direct substrate for the luciferase reaction; however, PFK catalyzes the transfer of a phosphate from ATP to F6P, resulting in the net depletion of ATP. To directly measure the ADP product of the PFK reaction, we used the ADP-Glo detection kit (Promega), which utilizes two separate reactions to 1) deplete all remaining uncatalyzed ATP and 2) convert all remaining ADP to ATP, which is then detected through a traditional luciferase-coupled reaction. Compounds were screened as a concentration-titration series that ranged from 57 uM to 0.7 nM.
# NCGC Assay Protocol Summary: NCGC Assay Protocol Summary: Substrate buffer was dispensed into white, solid 1536-well plates at 3uL/well in 0.1M triethanolamine (TEA) buffer, pH 8.0, containing final concentrations of 5 mM MgCl2, 0.01% Tween20, 0.5 mM fructose-6-phosphate (F6P) and 0.1mM ATP. Then, 23 nL of compounds or DMSO were delivered to each well using a pin tool. One uL T. brucei PFK (0.1M TEA, 0.01% Tween20, 0.1% bovine serum albumin (BSA) and 1.25nM PFK, final concentrations) was then dispensed, and plates were incubated at room temperature for 45 min. The luminescent detection reagent, ADP-Glo (Promega), was then added in two steps: the first reagent, ADP-Glo (which converts remaining uncatalyzed ATP), was added at 2.5uL/well and incubated for ten minutes at room temperature, and the second component, Kinase Detection reagent (which converts ADP to ATP as a substrate for luciferase-based luminescence), was added immediately after at 5uL/well, followed by one final ten minute room temperature incubation. The plates were measured on a ViewLux plate reader for luminescent signal using a clear filter with a one second exposure. The %Activity was determined from the corrected luminescence values. As no specific T. brucei PFK inhibitors have been identified in the literature, 1x (1.25nM) and 0x PFK enzyme controls (untreated) were included to normalize %Activity of identified inhibitors; 0x enzyme values corresponded to 100%Activity (full inhibition), while 1x PFK enzyme values were used to normalize 0%Activity (no inhibition). Concentration-response curves were fitted to the signals arising from the resulting luminescence. […]
# Potency is the fitted concentration of half-maximal effect.
row,Compound,Potency
1,CCCc1nn(C)c2c(=O)[nH]c(-c3cc(S(N)(=O)=O)ccc3OCC)nc12,inactive
2,CC(CN1CCC(n2nccc2NC(=O)C2CCCC2)CC1)c1ccccc1 (stereo unspecified),inactive
3,C=Cn1cc[n+](CC(=O)c2ccc(OC)c(OC)c2)c1,inactive
4,Cc1cc(C)cc(C(=O)N2CCN=C2SCc2ccc([N+](=O)[O-])cc2)c1,inactive
5,CC1=NN(c2cccc(Cl)c2)C(=O)C12CC(C)=C(C)CS2 (stereo unspecified),inactive
6,Cc1nn(Cc2ccc(F)cc2)c(C)c1NC(=O)c1cccnc1Cl,inactive
7,COc1ccccc1N(CC(=O)Nc1ccc(C)cc1Cl)S(=O)(=O)c1cccs1,inactive
8,CN(Cc1ccc(CNC[C@H]2O[C@@H](n3cnc4c(N)ncnc43)[C@H](O)[C@@H]2O)o1)S(C)(=O)=O,inactive
9,CC1CCN(C(=O)CN(c2ccc(Oc3ccccc3)cc2)S(C)(=O)=O)CC1,inactive
10,CC(NCC(=O)Nc1ccccc1C(=O)NC1CC1)c1ccccc1Cl (stereo unspecified),inactive
11,C=CCOc1ccc(/C=C2\SC(=S)N(CCC(=O)O)C2=O)cc1,inactive
12,Cc1c(CC(=O)N2CCN(C(=O)C3COc4ccccc4O3)CC2)c(=O)oc2c(O)c(O)ccc12 (stereo unspecified),4.78 µM (active)
13,Cc1nc(SCc2ccc(F)cc2)c([N+](=O)[O-])[nH]1,inactive
14,O=C(NC(Cc1ccccc1)C(=O)N1CCCC(C(F)(F)F)C1)c1ccccc1 (stereo unspecified),inactive
15,Cc1cnc(C(=O)N2CCCC(C(=O)c3ccc(C(F)(F)F)cc3)C2)cn1 (stereo unspecified),inactive
16,O=C(COc1nsnc1N1CCOCC1)Nc1ccccc1Cl,inactive
17,COc1ccc(C(=O)/C=C/c2ccc(-c3ccccc3)cc2)cc1CSCC(=O)O,inactive
18,Cc1ccn2c(=O)c(NC(=O)c3cccc4ccccc34)c(C)nc2c1,inactive
19,Cc1ccc(-c2nn(-c3ccccc3)cc2/C=C2\SC(=S)N(CCCCCC(=O)O)C2=O)o1,4.78 µM (active)
20,O=C(COC(=O)CCC(=O)c1cccs1)NCc1ccco1,6.75 µM (active)
21,O=C(OCC(=O)N1CCc2ccccc21)c1ccc([N+](=O)[O-])cc1,inactive
22,Cc1cccc(NC(=S)Nc2ccc(Cl)c(Cl)c2)c1,10.7 µM (active)
23,CC(=O)c1nnn(-c2ccc(Cl)cc2C#N)c1C,inactive
24,N#CCSc1nn(-c2ccc(F)cc2)c(=S)s1,inactive
25,Cc1ccc2c(C)c(C(=O)N(C)CCC3CCCCO3)oc2c1C (stereo unspecified),inactive
26,COc1cccc(CNC(=O)C2CC(=O)N(C3CCCCCCC3)C2)c1 (stereo unspecified),inactive

row,Compound,Potency
1,Cc1cccn2c(CN(C)C3CCCc4ccccc43)c(C(=O)N3CCOCC3)nc12 (stereo unspecified),inactive
2,CC(C)C[C@H](NC(=O)N1CCn2c1nc1ccccc12)C(=O)NC1CC1,inactive
3,O=C(NC1CCN(Cc2ccccc2)CC1)c1cc(Br)c(Br)[nH]1,inactive
4,Cc1cccc(NS(=O)(=O)c2ccc(-c3cnc(C4CC4)o3)cc2)c1,inactive
5,COc1ccc(NS(=O)(=O)c2ccc(C)c(C(=O)NNC(=O)c3csc(N4CCOCC4)n3)c2)cc1,inactive
6,Nc1ccccc1SC(C[N+](=O)[O-])c1ccccc1 (stereo unspecified),13.5 µM (active)
7,CCOc1ccc(NC(=O)c2ccc(CSc3nnnn3C)cc2)cc1,inactive
8,Cc1nn(C(C)CC(=O)O)c(C)c1C (stereo unspecified),inactive
9,NS(=O)(=O)c1ccc(NC(=S)Nc2ccc(Br)c(Cl)c2)cc1,9.53 µM (active)
10,COc1ccc(/C=C/C(=O)c2ccc(NS(=O)(=O)c3ccc(C)cc3)cc2)cc1O,inactive
11,Cc1nn(Cc2ccc(Cl)c(Cl)c2)c(C)c1NC(=O)c1cc(C2CC2)on1,9.53 µM (active)
12,COc1cccc(CNC(=O)CCC2CCCN(C(=O)c3ccc(F)c(Cl)c3)C2)c1 (stereo unspecified),inactive
13,CC1CCC(NC(=O)CN(C)S(=O)(=O)c2ccc3c(c2)c(=O)n(C)c(=O)n3C)CC1 (stereo unspecified),inactive
14,CC(C)=CC(=O)Nc1nnc(-c2ccc(F)cc2)s1,inactive
15,Cc1cc(NC(=O)CCC(=O)N(CC(=O)NCC2CCCO2)c2ccccc2C)no1 (stereo unspecified),inactive
16,Cc1ccc(OCC(=O)N2CCN(C(=O)c3cccnc3)CC2)cc1,inactive
17,CN1CCN(c2ccc(S(=O)(=O)N3CCOCC3)cc2NC(=O)CCc2ccccc2)CC1,inactive
18,Cc1cc(C(=O)Nc2c(C)nn(Cc3ccccc3)c2C)on1,inactive
19,CN1C(CC(=O)Nc2ccc(Br)cc2)c2ccccc2CC1(C)C (stereo unspecified),inactive
20,O=C(NCC(=O)N1CCCC(C(F)(F)F)C1)c1ccccc1F (stereo unspecified),inactive
21,O=C(C1CCN(c2nnc(-n3cccc3)s2)CC1)N1CCc2ccccc2C1,inactive
22,Cc1ccc(-n2c(N)c(C(=O)N3CCOCC3)sc2=S)c(C)c1,inactive
23,CCN(CC)CCn1cnc2c1c(=O)n(CCOC(=O)c1cc(OC)c(OC)c(OC)c1)c(=O)n2C,inactive
24,Cc1ccc(/C=C2/SC(=S)N(CCC(=O)NCCCN3CCOCC3)C2=O)cc1,inactive
25,CN[C@H](C(=O)NC[C@H]1O[C@@H](n2cnc3c(N)ncnc32)[C@H](O)[C@@H]1O)[C@@H](C)OCc1ccccc1,inactive
